This is an account of results in PubChem BioAssay (NCI).

The panel holds about 83,000 compounds, 20% with a hit somewhere; the sample as a whole holds those more often.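 Cell lines were cultured in 96-well plates, exposed to a single compound concentration, and assessed for percent growth 48 hours later.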 Values without a mark were called inactive. Active and inactive are the calls of the source. How the source made its calls: active means growth percent below 10; inactive means the rest.

Some test systems named below: NCI-H226 lung; NCI-H322M lung; HOP-62 NSCLC; NCI-H460 lung; HOP-92 NSCLC; NCI-H522 lung; A549/ATCC NSCLC; 786-0 renal; COLO 205 colon; DU-145 prostate; K-562 leukemia; MALME-3M melanoma; MDA-MB-231 breast; RXF 393 renal; SF-268 CNS; SF-295 CNS; SF-539 CNS; UACC-257 melanoma; M14 melanoma.
Test in all cases: NCI-60 one-dose screen, 48 h (100 = growth as untreated, 0 = no growth, -100 = all killed)
What all share (settings): 10 µM unless noted

For the molecule `N#CSCc1c(Cl)cccc1Cl`, the growth in the assay on NCI-H226 lung was 99.3%; in the assay on NCI-H322M lung, 97.9%; with HOP-62 NSCLC it was 79.1%; in the assay with NCI-H460 lung, 106%; in the assay on HOP-92 NSCLC, 53.7%; in the assay on NCI-H522 lung, 43.8%. Further, the growth in the assay with A549/ATCC NSCLC was 97.6%; in the assay with 786-0 renal it was 71.5%; in the assay with COLO 205 colon, 49.6%; with DU-145 prostate it was 21%; in the assay on K-562 leukemia it was 83.8%; in the assay on MALME-3M melanoma, 47.1%. The growth in the assay on MDA-MB-231 breast was 80.4%; in the assay with RXF 393 renal, 50.1%; with SF-268 CNS, 53.3%; in the assay with SF-295 CNS, 94.8%; with SF-539 CNS, 88.5%; with UACC-257 melanoma, 79.5%. Also, the growth in the assay with M14 melanoma is 9.86% (active).
On to `Oc1c(Br)c(Br)c(O)c(Br)c1Br`, for which the growth in the assay with NCI-H226 lung is 113%; in the assay on NCI-H322M lung it was 105%; in the assay on HOP-62 NSCLC, 146%; with NCI-H460 lung, 120%; with HOP-92 NSCLC it was 142%; in the assay with NCI-H522 lung, -88% (active). For the same molecule, the growth in the assay with A549/ATCC NSCLC is 118%; in the assay on 786-0 renal, 111%; with COLO 205 colon it was -34.4% (active); in the assay on DU-145 prostate, 112%; in the assay with K-562 leukemia it was 7.81% (active); with MALME-3M melanoma, 56.5%. In addition, the growth was 116% in the assay with MDA-MB-231 breast; 12.5% in the assay on RXF 393 renal; 108% with SF-268 CNS; 107% in the assay with SF-295 CNS; 119% in the assay on SF-539 CNS; 117% in the assay with UACC-257 melanoma. Moreover, the growth with M14 melanoma was 110%.
Regarding `CCCCCC(CCCCC)C(=O)O`, the growth is 112% with NCI-H226 lung; 98.1% in the assay with HOP-62 NSCLC; 116% with NCI-H460 lung; 78.8% in the assay with HOP-92 NSCLC; 88.8% with NCI-H522 lung; 102% in the assay on A549/ATCC NSCLC. Also, the growth was 107% in the assay with 786-0 renal; 102% in the assay with COLO 205 colon; 119% with DU-145 prostate; 99.8% in the assay on K-562 leukemia; 119% with MALME-3M melanoma; 105% with MDA-MB-231 breast. Moreover, the growth was 135% in the assay with RXF 393 renal; 104% with SF-268 CNS; 108% in the assay with SF-295 CNS; 104% with SF-539 CNS; 116% in the assay with UACC-257 melanoma; 112% in the assay with M14 melanoma.
Turning to `CCOC(=O)/C=C/c1ccc([N+](=O)[O-])o1`, the growth with NCI-H226 lung is 20.2%; in the assay on NCI-H322M lung it was 96%; with HOP-62 NSCLC it was 112%; in the assay on NCI-H460 lung, 95.6%; in the assay on NCI-H522 lung, -55.1% (active); with A549/ATCC NSCLC, 96.4%. In addition, the growth was 75.8% in the assay on 786-0 renal; 69.2% with DU-145 prostate; 9.66% (active) in the assay with K-562 leukemia; -6.92% (active) in the assay on MALME-3M melanoma; 67.8% in the assay on MDA-MB-231 breast; 18.4% in the assay with RXF 393 renal. Further, the growth is 76.2% in the assay on SF-268 CNS; 99.2% in the assay with SF-295 CNS; 68.3% in the assay with SF-539 CNS; 54.2% in the assay on UACC-257 melanoma; 70.1% in the assay with M14 melanoma.
On to `CN1c2ccccc2C(C)(C)C12C=Cc1cc(O)ccc1O2` (stereo unspecified), for which the growth was 89% in the assay on NCI-H226 lung; 82.8% in the assay with HOP-62 NSCLC; 67.9% in the assay on NCI-H460 lung; -6.47% (active) in the assay with HOP-92 NSCLC; -15.6% (active) in the assay on NCI-H522 lung; 75.2% in the assay on A549/ATCC NSCLC. Further, the growth with 786-0 renal is 87.1%; in the assay on COLO 205 colon it was 78.2%; in the assay on DU-145 prostate, 52.1%; in the assay on K-562 leukemia, 12%; in the assay with MALME-3M melanoma, 69.1%; with MDA-MB-231 breast, 60.9%. Also, the growth in the assay with RXF 393 renal is 57.1%; in the assay on SF-268 CNS, 15.4%; in the assay with SF-295 CNS, 55.9%; with SF-539 CNS it was 25.8%; in the assay on UACC-257 melanoma, 56.7%; with M14 melanoma, 17.9%.
Consider `CNc1ccc(N)cc1`, for which the growth is 96.4% in the assay on NCI-H226 lung; 103% with NCI-H322M lung; 106% in the assay on HOP-62 NSCLC; 106% with NCI-H460 lung; 87.5% in the assay on NCI-H522 lung; 111% with A549/ATCC NSCLC. Besides, the growth in the assay on 786-0 renal was 110%; with COLO 205 colon, 141%; with DU-145 prostate, 121%; in the assay on K-562 leukemia, 135%; in the assay on MALME-3M melanoma it was 98.1%; in the assay with MDA-MB-231 breast, 99%. Moreover, the growth in the assay on RXF 393 renal was 214%; with SF-268 CNS it was 114%; in the assay with SF-295 CNS, 108%; with SF-539 CNS it was 96.8%; with UACC-257 melanoma, 137%; in the assay with M14 melanoma it was 112%.
With `S=C(NCCNC(=S)[S][Sn]([c]1ccccc1)([c]1ccccc1)[c]1ccccc1)[S][Sn]([c]1ccccc1)([c]1ccccc1)[c]1ccccc1`, the growth was -95.4% (active) in the assay with NCI-H226 lung; -99.4% (active) in the assay with NCI-H322M lung; -100% (active) with HOP-62 NSCLC; -86.8% (active) in the assay with NCI-H460 lung; -87.3% (active) in the assay on HOP-92 NSCLC; -93.2% (active) in the assay on NCI-H522 lung. For the same molecule, the growth was -98.8% (active) with A549/ATCC NSCLC; -94% (active) with 786-0 renal; -96.1% (active) in the assay on DU-145 prostate; -70.4% (active) with MALME-3M melanoma; -82.1% (active) in the assay with MDA-MB-231 breast; -99.7% (active) in the assay on RXF 393 renal. Moreover, the growth with SF-268 CNS is -90.9% (active); with SF-295 CNS it was -83.5% (active); in the assay on SF-539 CNS it was -81.7% (active); in the assay on UACC-257 melanoma, -100% (active); with M14 melanoma, -94% (active).
